“And” between values parts separate entries of the source, which are not always exact repeats. Identical values can stand only once. Results filed as inconclusive are left out. Where a structure was tested more than once in an assay, its records may differ in their call. The source made the active and inactive calls. Unless noted, calls come from the whole dose curve; as a rule, active = well fitted curve in the direction sought with a large enough effect in the repeat runs; inconclusive = weak or mixed curves; inactive = no such curve, though single readings can be large; an effect the other way counts as inactive or inconclusive.

Assay [1] in a line: A CellTox Green Cytotoxicity Assay to monitor cytotoxicity in HEK293 cells - 32 hour (AID 1224881). Note: nearly all actives have a fitted effect of over 40% in size. Note: potency is the fitted concentration of half-maximal effect. A digest of the protocol:
(§1)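 HEK293 cells premixed with CellTox Green dye were seeded at 600 cells/well and left 5 h at 37 C/5% CO2 before pin transfer of 23 nL compound in DMSO. Fluorescence from dye bound to dead-cell DNA was read during 40 h treatment.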

The nature of assay [2]: A CellTox Green Cytotoxicity Assay to monitor cytotoxicity in HepG2 cells - 0 hour (AID 1224882). Note: nearly all actives have a fitted effect of over 35% in size. In outline:
(§2)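 HepG2 cells were seeded together with the CellTox Green dye at 600 cells/well, left 5 h at 37 C/5% CO2, then given compounds in DMSO. Fluorescence from dye bound to dead-cell DNA was read repeatedly over 40 h of treatment at 37 C.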

The nature of assay [3]: A CellTox Green Cytotoxicity Assay to monitor cytotoxicity in HepG2 cells - 32 hour (AID 1224883). Note: nearly all actives have a fitted effect of over 50% in size. Note: potency is the fitted concentration of half-maximal effect. A digest of the protocol:
as §2

Assay [4] in a line: A CellTox Green Cytotoxicity Assay to monitor cytotoxicity in HEK293 cells - 8 hour (AID 1224884). Note: nearly all actives have a fitted effect of over 35% in size. In outline: as §1
Assay [5] is described as follows: qHTS RealTime-Glo MT Cell Viability Assay in HepG2 cells - 16 hour (AID 1224885). Note: nearly all actives have a fitted effect of over 50% in size. Note: potency is the fitted concentration of half-maximal effect. A digest of the protocol: (§3)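 HepG2 cells (600/well) were dispensed with RealTime-Glo reagents, incubated 5 h at 37 °C, then treated with compounds in DMSO for up to 40 h. Nonlytic NanoLuc luminescence reflecting viable cells was read at each stated time point.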
Assay [6] can be described thus: qHTS RealTime-Glo MT Cell Viability Assay in HEK293 cells - 24 hour (AID 1224886). Note: nearly all actives have a fitted effect of over 50% in size. Note: potency is the fitted concentration of half-maximal effect. In outline: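 HEK293 cells seeded with NanoLuc/prosubstrate reagent, rested 5 h at 37 C, then dosed and kept at 37 C up to 40 h. Nonlytic real-time luminescence from viable cells read at 0, 8, 16, 24, 32 and 40 h.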
The nature of assay [7]: qHTS RealTime-Glo MT Cell Viability Assay in HEK293 cells - 8 hour (AID 1224887). Note: top concentration of the series differs between compounds; nearly all actives have a fitted effect of over 50% in size. In outline: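 HEK293 cells mixed with RealTime-Glo reagents (NanoLuc plus cell-permeant prosubstrate) at 600 cells/well, preincubated 5 h at 37 C/5% CO2, then given 23 nL compound in DMSO. Nonlytic luminescence from viable cells was read at 0, 8, 16, 24, 32 and 40 h.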
In general terms: In qHTS, concentration-response curves come from the screen itself.

A short description of assay [8]: A CellTox Green Cytotoxicity Assay to monitor cytotoxicity in HEK293 cells - 16 hour (AID 1224888). Note: nearly all actives have a fitted effect of over 35% in size. In outline: as §1
The nature of assay [9]: qHTS RealTime-Glo MT Cell Viability Assay in HepG2 cells - 0 hour (AID 1224889). Note: nearly all actives have a fitted effect of over 50% in size. In outline: as §3
The nature of assay [10]: A CellTox Green Cytotoxicity Assay to monitor cytotoxicity in HepG2 cells - 8 hour (AID 1224890). Note: nearly all actives have a fitted effect of over 45% in size. In outline: as §2
Assay [11] in a line: qHTS assay to identify small molecule antagonists of the estrogen receptor alpha (ER-alpha) signaling pathway using the BG1 cell line in the presence of 0.1 nM 17-beta-estradiol - cell viability counter screen (AID 1259241). Note: nearly all actives have a fitted effect of over 40% in size. Note: potency is the fitted concentration of half-maximal effect. A digest of the protocol:
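Viability in VM7Luc4E2 cells after 22 hr compound exposure under 0.1 nM 17beta-estradiol stimulation, by CellTiter-Fluor.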

The nature of assay [12]: qHTS assay to identify small molecule antagonists of the androgen receptor (AR) signaling pathway using the MDA cell line in the presence of 0.5 nM R1881 - cell viability counter screen (AID 1259242). Note: nearly all actives have a fitted effect of over 45% in size. In outline: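 MDA-kb2 cells (human breast carcinoma, stably carrying MMTV-luciferase reporter) were exposed to compounds with 0.5 nM R1881 (final) for 16 hr at 37C, 0% CO2; viability then read as live-cell protease fluorescence (CellTiter-Fluor, 30 min) in the same wells.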

Assay [13] addresses Estrogen receptor (Homo sapiens) (UniProt P03372). Description: qHTS assay to identify small molecule antagonists of the estrogen receptor alpha (ER-alpha) signaling pathway using the BG1 cell line in the presence of 0.1 nM 17-beta-estradiol (AID 1259244). Note: nearly all actives have a fitted effect of over 50% in size. A digest of the protocol:
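VM7Luc4E2 cells (endogenous full-length ER-alpha, stable 4xERE-luciferase) were grown 5 days in phenol red-free medium with charcoal-stripped FBS, then exposed 22 h at 37C to compounds plus 0.1 nM (final) 17beta-estradiol; ONE-Glo luminescence read-out.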

The nature of assay [14]: qHTS assay to identify small molecule phospholipidosis (PLD) inducers (AID 1259344; active = well fitted curve in the direction sought with a large enough effect; an effect the other way counts as inactive or inconclusive). In outline: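 HepG2 cells, 900/well, treated with compound plus LipidTOX Red for 24 h at 37 C; amiodarone positive and DMSO negative controls. Fixed with paraformaldehyde/Hoechst, then high-content imaging scored LipidTOX pit count and integrated intensity per well and per cell.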
Assay [15] is described as follows: qHTS assay to identify small molecule HDAC inhibitors (AID 1259364). Note: top concentration of the series differs between compounds; nearly all actives have a fitted effect of over 45% in size. A digest of the protocol: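 Wild-type HCT-116 cells were plated overnight, exposed to compounds for 2 h at 37 °C, then given HDAC-Glo class I/II luminogenic reagent for 30 min at room temperature before luminescence was read.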
The nature of assay [16]: qHTS assay to identify small molecule HDAC inhibitors - cell viability counter screen (AID 1259365). In outline: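 Cytotoxicity was gauged in wild-type HCT-116 cells after a brief 2hr treatment with DMSO-dissolved compounds at 37C and 5% CO2, using CellTiter-Glo luminescence developed for 30min at room temperature.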
A short description of assay [17]: qHTS assay to identify small molecule agonists of the sonic hedgehog signaling (Shh) pathway - cell viability counter screen (AID 1259366). Note: nearly all actives have a fitted effect of over 50% in size. Note: potency is the fitted concentration of half-maximal effect. A digest of the protocol:
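Stable Gli1-Luc NIH/3T3 clone, 2,000 cells/well. Compound exposure 24hr at 37C. Read-out: CellTiter-Fluor fluorescence.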

Assay [18] in a line: qHTS assay to identify small molecule antagonists of the sonic hedgehog signaling (Shh) pathway - cell viability counter screen (AID 1259367). Note: nearly all actives have a fitted effect of over 55% in size. Note: potency is the fitted concentration of half-maximal effect. In outline: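 NIH/3T3-derived Gli1-Luc reporter cells, 2,000/well, plated 4 hr before compound addition, then stimulated with conditioned medium for 24 hr at 37C. Viability measured in the same wells by CellTiter-Fluor fluorescence, reagent added at 23 hr for 1 hr.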

Assay [19] in a line: qHTS assay to identify small molecule agonists of the sonic hedgehog signaling (Shh) pathway (AID 1259368; calls by dose curve; note: series mostly up to about 92 µM; nearly all actives have a fitted effect of over 15% in size). In outline: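 NIH/3T3-derived 3T3Gli1-Luc cells carrying a stably integrated Gli1 response element–firefly luciferase reporter were plated, left 4 hr at 37 C, then given compounds in DMSO for 24 hr. Luminescence was read 30 min after adding luciferase reagent.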
Assay [20] deals with Androgen receptor (Homo sapiens) (UniProt P10275). Description: qHTS assay to identify small molecule antagonists of the androgen receptor (AR) signaling pathway using the MDA cell line in the presence of 0.5 nM R1881 (AID 1259243). Note: nearly all actives have a fitted effect of over 50% in size. Note: potency is the fitted concentration of half-maximal effect. In outline:
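MDA-kb2 human breast carcinoma cells carrying an MMTV-luciferase reporter (AR- and GR-responsive) were plated, rested 5 hr at 37C, dosed with compounds, then stimulated with 0.5 nM R1881 (final) for 16 hr; luminescence was read after ONE-Glo.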

Sequence of Estrogen receptor (Homo sapiens) (P03372 whole entry, looked up): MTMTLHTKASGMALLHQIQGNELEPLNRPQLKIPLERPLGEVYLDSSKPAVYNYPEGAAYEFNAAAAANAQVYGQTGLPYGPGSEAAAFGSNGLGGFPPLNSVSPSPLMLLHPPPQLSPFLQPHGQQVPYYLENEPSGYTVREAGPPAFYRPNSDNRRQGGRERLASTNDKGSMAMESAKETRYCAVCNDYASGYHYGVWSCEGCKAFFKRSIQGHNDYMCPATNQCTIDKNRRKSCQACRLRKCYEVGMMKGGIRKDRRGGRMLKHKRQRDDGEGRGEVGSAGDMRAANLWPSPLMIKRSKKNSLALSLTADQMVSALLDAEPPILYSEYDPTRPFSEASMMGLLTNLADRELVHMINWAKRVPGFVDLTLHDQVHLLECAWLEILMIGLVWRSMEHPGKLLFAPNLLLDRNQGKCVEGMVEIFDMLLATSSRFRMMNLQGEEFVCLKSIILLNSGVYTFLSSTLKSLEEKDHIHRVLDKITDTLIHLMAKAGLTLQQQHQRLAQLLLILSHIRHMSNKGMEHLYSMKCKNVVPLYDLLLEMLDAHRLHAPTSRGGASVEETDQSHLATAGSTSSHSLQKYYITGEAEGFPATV
Sequence of Androgen receptor (Homo sapiens) (P10275 whole entry, looked up): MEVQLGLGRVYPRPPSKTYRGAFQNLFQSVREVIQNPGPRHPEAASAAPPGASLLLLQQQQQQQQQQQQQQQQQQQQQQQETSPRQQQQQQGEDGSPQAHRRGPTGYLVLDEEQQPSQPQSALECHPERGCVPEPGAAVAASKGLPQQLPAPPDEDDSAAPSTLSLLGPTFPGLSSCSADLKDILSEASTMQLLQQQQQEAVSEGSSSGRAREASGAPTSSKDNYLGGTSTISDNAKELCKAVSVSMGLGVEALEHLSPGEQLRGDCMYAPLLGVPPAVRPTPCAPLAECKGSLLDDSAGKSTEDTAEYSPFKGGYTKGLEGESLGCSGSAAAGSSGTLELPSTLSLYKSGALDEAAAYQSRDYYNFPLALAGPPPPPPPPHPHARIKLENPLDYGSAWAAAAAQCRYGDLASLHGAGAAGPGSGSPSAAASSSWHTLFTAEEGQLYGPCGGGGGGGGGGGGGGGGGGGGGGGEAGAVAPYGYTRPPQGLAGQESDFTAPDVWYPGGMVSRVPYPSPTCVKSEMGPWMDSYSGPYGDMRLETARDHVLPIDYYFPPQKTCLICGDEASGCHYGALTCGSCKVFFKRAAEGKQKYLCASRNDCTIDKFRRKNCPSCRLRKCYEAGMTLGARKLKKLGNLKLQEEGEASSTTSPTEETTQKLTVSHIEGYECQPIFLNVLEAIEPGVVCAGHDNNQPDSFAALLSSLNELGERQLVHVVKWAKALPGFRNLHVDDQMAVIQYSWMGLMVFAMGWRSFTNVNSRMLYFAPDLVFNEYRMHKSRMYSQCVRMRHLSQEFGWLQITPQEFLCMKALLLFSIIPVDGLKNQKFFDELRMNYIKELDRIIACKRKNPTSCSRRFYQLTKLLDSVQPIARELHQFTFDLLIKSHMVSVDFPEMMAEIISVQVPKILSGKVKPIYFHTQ

Turning to `Cn1c(=O)c2[nH]cnc2n(C)c1=O`, the Potency result in assay [1], in assay [2], in assay [3], in assay [4], in assay [5] and in assay [6] was “inactive” in each case. The Potency entry in assay [7], in assay [8], in assay [9], in assay [10], in [11] and in assay [12] was “inactive” throughout. Also, the Potency entry in assay [13], in assay [15], in assay [17] and in assay [18] was “inactive” each time. Further, the outcome in assay [14], in assay [16] and in assay [19] was inactive.
As for `C/C=C/c1ccc(OC)cc1`, the Potency entry in assay [1], in [2], in [3], in assay [4], in [5] and in [6] was “inactive” in each case. The Potency entry in [7], in assay [8], in assay [10], in assay [11], in assay [12] and in assay [15] was “inactive” throughout. In addition, the Potency entry in [17] and in assay [18] was “inactive” each time. The compound was classed as inactive in assay [14], in [16] and in assay [19].
For the compound `O=NO`, the Potency entry in assay [1], in [2], in assay [3], in [4], in assay [5] and in assay [6] was “inactive” in each case. Besides, the Potency entry in assay [7], in [8], in assay [10], in assay [11], in assay [15] and in assay [17] was “inactive” throughout. In addition, the Potency result in assay [18] was “inactive”. Moreover, the outcome in assay [16] and in [19] was inactive.
Turning to `O=C(C1CCCCC1)N1CC(=O)N2CCc3ccccc3C2C1` (stereo not drawn), the Potency result in assay [1], in assay [2], in assay [3], in [4], in assay [5] and in assay [6] was “inactive” throughout. Moreover, the Potency entry in assay [7], in assay [8], in assay [9], in assay [10], in [11] and in assay [12] was “inactive” in each case. The Potency entry in assay [15] and in assay [18] was “inactive” each time. In addition, the call in [14], in assay [16] and in [19] was inactive.
In the case of `c1ccc2[nH]ccc2c1`, the Potency in assay [1] was 6.81 µM (active) and inactive; in assay [3] it was 3.83 µM (active) and inactive; in assay [5] it was 15.2 µM (active) and inactive; in assay [6], 2.41 µM (active) and inactive; in assay [20] it was 2.39 µM (active) and inactive. In addition, the Potency result in assay [2], in [4], in [7], in [9], in [10] and in assay [15] was “inactive” throughout. The Potency result in [17] and in [18] was “inactive” in each case. Also, the compound was classed as inactive in assay [14], in assay [16] and in [19].
As to `O=C(O)c1[nH]n(-c2ccc(S(=O)(=O)O)cc2)c(=O)c1N=Nc1ccc(S(=O)(=O)O)cc1`, the Potency entry in assay [1], in assay [2], in assay [3], in [4], in [5] and in assay [6] was “inactive” throughout. Besides, the Potency entry in [7], in [8], in assay [9], in assay [10], in [13] and in assay [15] was “inactive” each time. The Potency in [11] was 48.7 µM (active) and 28.6 µM (active); in assay [17] it was 27.4 µM (active) and 25.5 µM (active); in assay [18], 30.7 µM (active) and 25.5 µM (active). For the same compound, the call in [14], in [16] and in assay [19] was inactive.
On to `Nc1ccc(C(=O)O)cc1`, for which the Potency result in assay [1], in [2], in [3], in assay [4], in assay [5] and in assay [6] was “inactive” throughout. Moreover, the Potency result in [7], in assay [8], in assay [9], in [10], in assay [11] and in [13] was “inactive” each time. Moreover, the Potency entry in assay [15], in assay [17] and in assay [18] was “inactive” each time. Besides, the call in [14], in assay [16] and in assay [19] was inactive.
Take `CCCNC(=O)NS(=O)(=O)c1ccc(Cl)cc1`: the Potency result in assay [1], in [2], in [3], in assay [4], in assay [5] and in [6] was “inactive” each time. Besides, the Potency entry in assay [7], in assay [8], in [9], in assay [10], in [11] and in assay [13] was “inactive” in each case. Besides, the Potency result in assay [15], in assay [17] and in assay [18] was “inactive” throughout. Also, the result in [14], in assay [16] and in assay [19] was inactive.

For the origin of these results see PubChem BioAssay (Tox21).
